The supplement of paper PMC13380429

system: Vero E6 infected with SARS-CoV-2; assay: morphology score (similarity to uninfected cells); higher = more like uninfected cells; conditions: 24 h

| Structure (SMILES) | morphology score |
| --- | --- |
| Cc1c(N)c(=O)n(-c2ccccc2)n1C [ampyrone] (10 µM) | -0.0355 |
| Cc1cc(NC(=O)C(c2ccccc2)N2CCCc3ccccc32)no1 (stereo not given) (10 µM) | 0.018 |
| O=c1cc(-c2cccc3c2Sc2ccccc2S3)oc(N2CCOCC2)c1 (10 µM) | 0.284 |
| CN(C)c1ccccc1CN1CCCN(Cc2ccccc2N(C)C)C1c1ccncc1 (10 µM) | 0.576 |
| C=C1/C(=C\C=C2/CCC[C@]3(C)[C@@H]([C@H](C)/C=C/C=C/C(O)(CC)CC)CC[C@@H]23)C[C@@H](O)C[C@@H]1O [seocalcitol] (10 µM) | -0.0779 |
| CN1CCN(CC(=O)N2c3ccccc3C(=O)Nc3cccnc32)CC1 [pirenzepine] (10 µM) | -0.00972 |

system: Vero E6 infected with SARS-CoV-2; assay: SARS-CoV-2 infection rate relative to infected DMSO; higher = more infection, active = 60 or less; conditions: 24 h

| Structure (SMILES) | SARS-CoV-2 infection rate |
| --- | --- |
| CN(C)C(=O)[C@H](O)[C@H](Cc1ccccc1)NC(=O)c1cc2cc(Cl)ccc2[nH]1 (10 µM) | 102% (inactive) |
| Fc1ccc(C(c2ccc(F)cc2)N2CCN(C/C=C/c3ccccc3)CC2)cc1 [flunarizine] (10 µM) | 69.5% (inactive) |
| CCCCN(CCCC)CCCOC(=O)c1ccc(N)cc1 [butacaine] (10 µM) | 100% (inactive) |
| CC(C)(O)c1ccccc1CC[C@@H](SCC1(CC(=O)O)CC1)c1cccc(/C=C/c2ccc3ccc(Cl)cc3n2)c1 [montelukast] (10 µM) | 92.5% (inactive) |
| O=C(CCCN1CCN(c2ccccn2)CC1)c1ccc(F)cc1 [azaperone] (10 µM) | 83% (inactive) |
| CC(=O)O/N=C1\C(=O)N(Cc2cc(Cl)ccc2Cl)c2ccc(Cl)cc21 (10 µM) | 76% (inactive) |
| O=C(CCCCCCCC(=O)NCCO)NCCO [adelmidrol] (10 µM) | 105% (inactive) |
| CCC(C)C(C(=O)OCC[N+](C)(CC)CC)c1ccccc1 (stereo not given) [valethamate] (10 µM) | 95% (inactive) |
| CN1CCN(S(=O)(=O)c2ccc(-c3cnc(N)c(C(=O)Nc4cccnc4)n3)cc2)CC1 (0.833333 µM) | 99% (inactive) |
| O=C(O)Cc1ccc(OCCNC[C@H](O)c2ccccc2)cc1 (10 µM) | 106% (inactive) |
| Cc1[nH]c(=O)c(C#N)cc1-c1ccc2nccn2c1 [olprinone] (10 µM) | 104% (inactive) |
| COc1ccc2c(c1)CN(C)CC2c1ccc(Cl)c(Cl)c1 (stereo not given) [diclofensine] (10 µM) | 106% (inactive) |
| CCCCC(F)(F)[C@@]1(O)CC[C@H]2[C@@H](CC(=O)[C@@H]2CCCCCCC(=O)O)O1 [lubiprostone] (10 µM) | 107% (inactive) |
| CNCC(O)c1ccc(O)c(O)c1 (racemic) [DL-Adrenaline] (10 µM) | 109% (inactive) |
| CCOC(=O)C1=C(N)Oc2ccc(Br)cc2C1C(C#N)C(=O)OCC (stereo not given) (10 µM) | 108% (inactive) |
| CCC[C@@H]1CC2=CC(=O)CC[C@]2(C)[C@H]2CC[C@@]3(C)[C@@H](CC[C@@]3(O)CCC(=O)O)[C@H]12 (10 µM) | 104% (inactive) |
| O=C(O)c1ccccc1C(=O)Nc1ccc(S(=O)(=O)Nc2nccs2)cc1 [phthalylsulfathiazole] (10 µM) | 102% (inactive) |
| CCN(CC)CCOC(=O)C1(c2ccccc2)CCCC1 [caramiphen] (10 µM) | 95.5% (inactive) |
| CCOC(=O)Nc1ccc2c(c1)N(C(=O)CCN1CCOCC1)c1ccccc1S2 [moracizine] (10 µM) | 112% (inactive) |
| CC[N+](C)(CC)CC(=O)Nc1c(C)cccc1C [N-methyllidocaine-iodide] (10 µM) | 100% (inactive) |

| Structure (SMILES) | SARS-CoV-2 infection rate |
| --- | --- |
| Cc1cc2sc(NC(=O)Cc3ccccc3)nc2cc1Cl (10 µM) | 76.5% (inactive) |
| Cc1c(C(=O)NN2CCCCC2)nn(-c2ccc(Cl)cc2Cl)c1-c1ccc(Cl)cc1 [rimonabant] (10 µM) | 110% (inactive) |
| C[C@]12CC[C@H]3[C@@H](CC[C@]4(O)C[C@@H](O)CC[C@]34C=O)[C@@]1(O)CC[C@@H]2C1=CC(=O)OC1 [K-strophanthidin] (0.833333 µM) | 92% (inactive) |
| Cc1c(CN(C)C(=O)/C=C/c2cnc3c(c2)CCC(=O)N3)oc2ccccc12 (10 µM) | 94% (inactive) |
| CCOC(=O)[C@@H](N)CCC(=O)N[C@@H](CSCc1ccccc1)C(=O)N[C@@H](C(=O)OCC)c1ccccc1 [ezatiostat] (10 µM) | 78.5% (inactive) |
| COc1cc(-n2c(=S)[nH]c3ccccc3c2=O)c(Cl)cc1Cl [mdivi-1] (10 µM) | 112% (inactive) |
| CC[C@@H](CO)NC(=O)[C@@H]1C=C2c3cccc4[nH]cc(c34)C[C@H]2N(C)C1 [methylergometrine] (10 µM) | 96.5% (inactive) |
| O=C(Nc1cccc(Nc2ncc(Br)c(NCCc3cnc[nH]3)n2)c1)N1CCCC1 (10 µM) | 110% (inactive) |
| NS(=O)(=O)c1cccc2c1c([N+](=O)[O-])cc1nc(O)c(O)nc12 (10 µM) | 104% (inactive) |
| C[C@H]1[C@H](C)CC[C@]2(C(=O)O)CC[C@]3(C)C(=CC[C@@H]4[C@@]5(C)C[C@@H](O)[C@H](O)[C@@](C)(CO)[C@@H]5CC[C@]43C)[C@H]12 [asiatic-acid] (10 µM) | 108% (inactive) |
| O=c1nc2ccccc2c2n1CC(CN1CCN(c3ccccc3)CC1)N2 (stereo not given) (10 µM) | 93% (inactive) |
| CCCCCCCCCCCCCCC[C@@H](O)[C@@H](N)CO [safingol] (10 µM) | 117% (inactive) |
| OC(CCN1CCCCC1)(c1ccccc1)C1CC2C=CC1C2 (stereo not given) [biperiden] (10 µM) | 75.5% (inactive) |
| Cc1c(N)c(=O)n(-c2ccccc2)n1C [ampyrone] (10 µM) | 113% (inactive) |
| Cc1cc(NC(=O)C(c2ccccc2)N2CCCc3ccccc32)no1 (stereo not given) (10 µM) | 92% (inactive) |
| O=c1cc(-c2cccc3c2Sc2ccccc2S3)oc(N2CCOCC2)c1 (10 µM) | 83% (inactive) |
| CN(C)c1ccccc1CN1CCCN(Cc2ccccc2N(C)C)C1c1ccncc1 (10 µM) | 42% (active) |
| C=C1/C(=C\C=C2/CCC[C@]3(C)[C@@H]([C@H](C)/C=C/C=C/C(O)(CC)CC)CC[C@@H]23)C[C@@H](O)C[C@@H]1O [seocalcitol] (10 µM) | 110% (inactive) |
| CN1CCN(CC(=O)N2c3ccccc3C(=O)Nc3cccnc32)CC1 [pirenzepine] (10 µM) | 108% (inactive) |
